Test results taken from the supplement of paper PMC6089552.
About 300 (9.4%) of roughly 3,200 compounds showed activity. The list comes from a sample in which actives are over-represented; it also holds similar structures and randomly drawn compounds.

Tested on: A673/TR/shEF
Assay: cell viability (LOESS-normalised, relative to median of negative controls) (log2 ratio); higher = more viable cells (less compound effect), active = hit call of the paper (over 3 MAD below the median)
Details: treatment time: 72 h
How it was run: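 Viability of A673/TR/shEF Ewing sarcoma cells was determined by CellTiter-Glo luminescence. The cells, at 1,500 per well in 384-well plates, were grown with or without doxycycline from 24 h before compound addition to switch on EWS-FLI1 shRNA knockdown, then exposed for three days to library compounds at two or more concentrations or to DMSO controls. Signals were LOESS-corrected plate by plate, normalised to the negative-control median and log2-transformed.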

[1] = 0.25 µM, library screen: screen1, EWS-FLI1 expression: high (no doxycycline)
[2] = 0.25 µM, library screen: screen1, EWS-FLI1 expression: low (doxycycline-induced shRNA knockdown)
[3] = 2.5 µM, library screen: screen1, EWS-FLI1 expression: high (no doxycycline)
[4] = 2.5 µM, library screen: screen1, EWS-FLI1 expression: low (doxycycline-induced shRNA knockdown)
[5] = 0.103 µM, library screen: screen3, EWS-FLI1 expression: high (no doxycycline)
[6] = 0.103 µM, library screen: screen3, EWS-FLI1 expression: low (doxycycline-induced shRNA knockdown)
[7] = 0.308 µM, library screen: screen3, EWS-FLI1 expression: high (no doxycycline)
[8] = 0.308 µM, library screen: screen3, EWS-FLI1 expression: low (doxycycline-induced shRNA knockdown)
[9] = 0.926 µM, library screen: screen3, EWS-FLI1 expression: high (no doxycycline)
[10] = 0.926 µM, library screen: screen3, EWS-FLI1 expression: low (doxycycline-induced shRNA knockdown)
[11] = 2.8 µM, library screen: screen3, EWS-FLI1 expression: high (no doxycycline)
[12] = 2.8 µM, library screen: screen3, EWS-FLI1 expression: low (doxycycline-induced shRNA knockdown)
[13] = 8.3 µM, library screen: screen3, EWS-FLI1 expression: high (no doxycycline)
[14] = 8.3 µM, library screen: screen3, EWS-FLI1 expression: low (doxycycline-induced shRNA knockdown)
[15] = 25 µM, library screen: screen3, EWS-FLI1 expression: high (no doxycycline)
[16] = 25 µM, library screen: screen3, EWS-FLI1 expression: low (doxycycline-induced shRNA knockdown)
[17] = 0.25 µM, library screen: screen2, EWS-FLI1 expression: high (no doxycycline)
[18] = 0.25 µM, library screen: screen2, EWS-FLI1 expression: low (doxycycline-induced shRNA knockdown)
[19] = 2.5 µM, library screen: screen2, EWS-FLI1 expression: high (no doxycycline)
[20] = 2.5 µM, library screen: screen2, EWS-FLI1 expression: low (doxycycline-induced shRNA knockdown)

Measured: cell viability (log2)

C=CC(C)(CCC1C(=C)CC(OC(C)=O)C2C(C)(C)CCCC12C)OC(C)=O (stereo not drawn)
inactive: [1] 0.025 | [2] 0.066 | [3] 0.163 | [4] -0.0558

O=C1[C@H](Cc2ccc(O)cc2)N2C(=O)CCN(C(=O)NCc3ccccc3)[C@H]2CN1Cc1cccc2ccccc12
active: [15] -1.07 | [16] -1.18
inactive: [5] -0.0101 | [6] 0.068 | [7] 0.0453 | [8] 0.0327 | [9] 0.0157 | [10] 0.0736 | [11] 0.0365 | [12] 0.0441 | [13] -0.0756 | [14] -0.205

O=C(O)[C@@H]1C2CC3c4[nH]c5ccccc5c4CCN3CC2CC[C@@H]1O (stereo partly drawn)
inactive: [1] 0.0321 | [2] 0.0471 | [3] 0.097 | [4] 0.142

Nc1ccn([C@@H]2O[C@H](CO)[C@@H](O)[C@H]2O)c(=O)n1
inactive: [1] 0.138 | [2] 0.019 | [3] 0.237 | [4] 0.0416

Nc1ccn([C@@H]2O[C@H](CO)[C@@H](O)[C@@H]2O)c(=O)n1
active: [5] -0.206 | [17] -0.179 | [9] -0.377 | [3] -0.85 | [19] -1.17 | [11] -0.966 | [13] -1.5 | [14] -0.184 | [15] -2.24 | [16] -0.544
inactive: [6] -0.0158 | [1] 0.0194 | [2] 0.174 | [18] 0.162 | [7] -0.0966 | [8] 0.00929 | [10] -0.00593 | [4] 0.0115 | [20] -0.0511 | [12] -0.023

NC(=O)c1ncn([C@@H]2O[C@H](CO)[C@@H](O)[C@H]2O)n1
inactive: [5] 0.0479 | [6] -0.00301 | [1] 0.0242 | [2] -0.0375 | [17] 0.0942 | [18] 0.138 | [7] 0.00539 | [8] 0.013 | [9] 0.012 | [10] 0.0638 | [3] 0.0898 | [4] -0.0568 | [19] 0.148 | [20] 0.053 | [11] -0.0142 | [12] -0.0276 | [13] 0.0371 | [14] 0.0291 | [15] 0.13 | [16] 0.0392

NC(=O)c1ncn([C@@H]2O[C@H](CO)[C@@H](O)[C@H]2O)c1N
inactive: [5] 0.135 | [6] 0.0617 | [7] 0.0707 | [8] 0.0876 | [9] 0.088 | [10] 0.0588 | [11] 0.1 | [12] 0.0775 | [13] 0.0463 | [14] 0.126 | [15] 0.13 | [16] 0.087

Nc1ccn([C@H]2CC[C@@H](CO)O2)c(=O)n1
inactive: [5] 0.122 | [6] 0.0536 | [17] 0.188 | [18] 0.111 | [7] 0.116 | [8] 0.0808 | [9] 0.123 | [10] 0.139 | [19] 0.0418 | [20] 0.107 | [11] 0.148 | [12] 0.0816 | [13] 0.0629 | [14] 0.0663 | [15] 0.132 | [16] 0.176

Nc1ncn([C@H]2C[C@H](O)[C@@H](CO)O2)c(=O)n1
inactive: [5] -0.0304 | [6] 0.0527 | [7] -0.025 | [8] 0.0562 | [9] -0.0731 | [10] 0.022 | [11] -0.0569 | [12] 0.0493 | [13] -0.0462 | [14] 0.058 | [15] -0.117 | [16] 0.0388

Nc1ccn([C@@H]2O[C@H](CO)[C@@H](O)C2(F)F)c(=O)n1
active: [5] -1.19 | [6] -0.155 | [7] -1.43 | [8] -0.392 | [9] -1.81 | [10] -0.473 | [11] -1.98 | [12] -0.588 | [13] -2.08 | [14] -0.562 | [15] -2.16 | [16] -0.572

NC(=O)c1ncn([C@@H]2O[C@H](CO)[C@@H](O)[C@H]2O)c1O
inactive: [1] 0.115 | [2] 0.116 | [17] 0.21 | [18] 0.141 | [3] 0.0737 | [4] 0.176 | [19] 0.0545 | [20] 0.0404

C[N+](C)(C)CCOP(=O)([O-])OP(=O)(O)OC[C@H]1O[C@@H](n2ccc(N)nc2=O)[C@H](O)[C@@H]1O
inactive: [17] 0.0983 | [18] 0.0319 | [19] 0.095 | [20] 0.0926

Nc1ncn([C@@H]2O[C@H](CO)[C@@H](O)[C@H]2O)c(=O)n1
active: 25 µM, library screen: screen2, EWS-FLI1 expression: high (no doxycycline) -0.117
inactive: 0.025 µM, library screen: screen2, EWS-FLI1 expression: high (no doxycycline) 0.00187 | 0.025 µM, library screen: screen2, EWS-FLI1 expression: low (doxycycline-induced shRNA knockdown) 0.0749 | [1] 0.0677 | [2] 0.0883 | [17] 0.0549 | [18] 0.0892 | [3] 0.046 | [4] 0.161 | [19] 0.0659 | [20] 0.0803 | 25 µM, library screen: screen2, EWS-FLI1 expression: low (doxycycline-induced shRNA knockdown) -0.00278

N=c1ccn2c(n1)O[C@H]1[C@H](O)[C@@H](CO)O[C@H]12
inactive: [2] 0.0178 | [18] 0.0732 | [20] 0.0215
active: [1] -0.254 | [17] -0.122 | [3] -1.03 | [4] -0.19 | [19] -0.641

Nc1ccn([C@@H]2CS[C@H](CO)O2)c(=O)n1
inactive: [5] 0.125 | [6] 0.0191 | [7] 0.0768 | [8] 0.0559 | [9] 0.0245 | [10] 0.0926 | [11] 0.132 | [12] 0.0391 | [13] 0.0536 | [14] 0.0703 | [15] 0.101 | [16] 0.0951

CC(=O)Oc1ccc2c(c1)CCC1C2CCC2(C)C(=O)CCC12 (stereo not drawn)
inactive: [1] 0.0434 | [2] -0.0193 | [3] 0.146 | [4] 0.0428

N.N.N.N.N.O.[Ru+2]
inactive: [17] 0.216 | [18] 0.0909 | [19] 0.256 | [20] 0.0639
